Assay outcomes: PubChem BioAssay, Sanford-Burnham Center for Chemical Genomics
tim10-1 inh = growth inhibitors of tim10-1 mutant yeast, primary screen, luminescence, uHTS; AID 463190, 2010; 330,000 tested, 2.2% active; inhibition, % at 20 µM; S. cerevisiae tim10-1 ts strain growth, BacTiter-Glo, 24 h;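 active means inhibition of at least 40%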;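 further: mutant grown at 25 °C; 0% = DMSO wells with yeast and 100% = wells holding no yeast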
TIM10 inh = growth inhibitors of isogenic TIM10 control yeast, primary screen, counter-screen for tim10-1 yeast inhibitor project, luminescence, uHTS | S. cerevisiae TIM10 strain growth, BacTiter-Glo luminescence, 24 h | inhibition, % at 10 µM | 330,000 tested, 1.4% active | AID 463195, 2010;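 active means inhibition of 40% or more at the single tested concentration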;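 further: wild-type TIM10 isogenic control strain grown at permissive 25 °C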
NLRP3 yeast inh = NALP3 inflammasome inhibitors in reconstituted yeast, primary screen, luminescence, uHTS; Yeast reconstituted NLRP3/ASC/caspase-1, beta-gal luminescence, 24 h; inhibition, % at 10 µM; 330,000 tested, 0.39% active; AID 2825, 2010;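 active means inhibition of 50% or more; inactive means inhibition below 50%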;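 further: plate controls were induced DMSO wells for no effect and uninduced yeast grown without galactose for full effect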
NALP1 yeast inh = NALP1 inflammasome inhibitors in reconstituted yeast, colorimetric, S. cerevisiae, triplicate retest; 280,000 tested, 0.61% active; inhibition, % at 10 µM; S. cerevisiae NALP1/ASC/caspase-1 growth, X-gal OD620, 72 h; in the data active means inhibition mostly above about 24%, no sharp cut-off; inactive means mostly below about 32%
tim23-1 inh = growth inhibitors of tim23-1 mutant yeast, primary screen, luminescence, uHTS; inhibition, % at 20 µM; S. cerevisiae tim23-1 growth, BacTiter-Glo luminescence, 24 h; 330,000 tested, 1.3% active;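 active means growth inhibition of the mutant yeast at or above 50%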;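 further: temperature-sensitive mutant grown at 25 °C; plate controls were DMSO-treated mutant yeast for no effect and medium wells lacking yeast for full effect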
* = called active by the depositor; · = no result given. In the library only some 4% were active in any assay of this set; here they are far more common.

SMILES	tim10-1 inh	TIM10 inh	NLRP3 yeast inh	NALP1 yeast inh	tim23-1 inh
CCOC(=O)c1ccc(NC(=S)N(CCCN2CCCCC2)Cc2ccco2)cc1	10	1	6	44*	4
O=C(NCCc1cccnc1)C1CCC(=O)N(Cc2ccc(Cl)cc2)C1 (centres undefined)	-10	6	11	7	13
CC1CCN(CCOc2ccc(OCc3ccccc3)cc2)CC1	-47	0	35	49*	-86
Cc1cc(NC(=O)CN2C(=O)N(C)C3(CCCCC3)C2=O)ccc1Br	15	3	18	·	17
Cc1ccc(N2CCN(CC(=O)Nc3c(C(=O)C4CC4)oc4ccccc34)CC2)cc1	·	·	·	47*	·
OCC1CCCN(Cc2ccc(-c3ccccc3)cc2)C1 (centres undefined)	-38	-17	21	34*	3
COc1cc(OCC(N)=O)cc(OC)c1OC	13	-14	12	21	13
COc1cc(C=Nc2cccc(C)c2)c(O)c([N+](=O)[O-])c1	10	23	7	49*	36
O=C(O)/C=C/c1cn(-c2ccccc2)nc1-c1cc2ccccc2o1	13	-20	-2	-4	42
CCOc1ccccc1NC(=O)C1CCN(S(C)(=O)=O)CC1	-2	7	1	9	3
Cn1cnc(C(=O)NCc2ccc(CNC(=O)OC(C)(C)C)cc2)c1C(=O)NCc1ccc(CNC(=O)OC(C)(C)C)cc1	-1	0	11	·	1
CCC(C)NC(=O)c1ccc(NC(=O)C2=C(C)OCCS2)cc1 (centres undefined)	17	-11	7	15	13
Cc1ccc(S(=O)(=O)c2c(COC(=O)c3ccccc3Cl)c(-c3ccccc3)nn2C)cc1	6	7	0	42*	13
COc1ccc(/C=C(/NC(=O)c2ccccc2)C(=O)NCc2ccncc2)cc1	4	6	4	13	5
Cc1cc(Cl)c(C)c(S(=O)(=O)N2CCN(CC(=O)N3CCOCC3)CC2)c1Cl	-3	8	17	·	4
COc1ccc(CCNC(=O)COc2ccc(N(C)S(=O)(=O)c3ccc(Cl)cc3)cc2)cc1	·	·	·	26*	·
NCCS	6	15	45	47*	-4
CC(C)CC1(C)NC(=O)N(Cc2cc([N+](=O)[O-])cc3c2OCOC3)C1=O (centres undefined)	20	0	-8	23*	6
COc1ccc(C(=O)C(CN2CCOCC2)c2ccccc2)cc1F (centres undefined)	·	·	·	41*	·
O=C(Nc1ccccc1O)c1cccc(S(=O)(=O)N2CCOCC2)c1	3	-13	3	29*	15
O=C(c1cccs1)N1CCN=C1SCc1cccnc1	25	-8	5	7	13
C/C(=N\NC(=O)c1cc(C)nc2ccccc12)c1cccc(Cl)c1	7	11	15	3	15
COc1cccc(-c2nn(C)c3sc(C(=O)N4CCOCC4)cc23)c1	24	3	1	46	15
CC1Cc2ccccc2N1C(=O)c1ccc2snnc2c1 (centres undefined)	24	20	10	3	21
CCC1=NN2C(=N)/C(=C\c3cccn3-c3ccc(Br)cc3)C(=O)N=C2S1	·	·	·	11	·
SMILES	tim10-1 inh	TIM10 inh	NLRP3 yeast inh	NALP1 yeast inh	tim23-1 inh
CC1CN(S(=O)(=O)c2ccc(-c3nc4ccccc4s3)cc2)CC(C)O1 (centres undefined)	15	17	2	30*	12
CCCCOc1ccc(NC(=O)c2cnc(C)cn2)cc1	6	9	21	45*	10
COc1ccc(-c2oc3ccccc3c2C(=O)Oc2ccccc2)cc1	6	5	18	4	6
Cc1nc(-c2ccc3c(c2)OCCCO3)cs1	4	-9	17	42*	5
CN(C)CCCN(C(=O)CCS(=O)(=O)c1ccccc1)c1nc2cc3c(cc2s1)OCO3	26	24	40	50*	17
CCNC(=O)Oc1ccc[nH]c1=O	-44	9	36	37*	4
CC(OC(=O)CNC(=O)C12CC3CC(CC(C3)C1)C2)C(=O)Nc1ncc(Cl)cc1Cl (centres undefined)	30	24	-6	40*	40
CCOC(=O)Cc1c(C)nc2c(-c3ccc(OC)cc3)c(C)nn2c1C	26	9	15	43*	-18
Cc1nc2c(=O)n(C)c(=O)n(C)c2nc1Cl	·	·	·	94*	·
O=C(NCc1ccco1)C1CCCN1C(=O)Nc1ccc(Br)cc1 (centres undefined)	6	-20	10	9	7
NS(=O)(=O)c1ccc(NC(=O)COC(=O)CNC(=O)C23CC4CC(CC(C4)C2)C3)cc1	0	-3	-3	3	14
Nc1ncc(Br)cc1S(=O)(=O)Nc1cc(C(F)(F)F)cc(C(F)(F)F)c1	25	12	22	13	25
O=C(CN1CCN(c2ccc(F)cc2)CC1)N1CCC(Cc2ccccc2)CC1	-3	-11	16	31*	-82
COc1ccc(CCN(C)C2CC(=O)N(c3ccccc3)C2=O)cc1OC (centres undefined)	23	19	4	56*	33
O=C(Nc1ccc(Cl)cc1Cl)N1CCN(c2ncccn2)CC1	3	2	24	42*	-3
CCc1nnc(NC(=O)CSc2nnc(-c3cccnc3)n2CC)s1	9	-12	12	40*	12
COc1ccc(-c2nc(CN3CCCC(C(=O)NC4CCCC4)C3)c(C)o2)cc1 (centres undefined)	1	21	1	44*	16
O=C(CSc1nc2ccccc2o1)Nc1ccc(N2CCOCC2)cc1	7	-15	16	28*	-3
CCCCN(C(C)=O)c1ccc(S(=O)(=O)NC2=NCCCCC2)cc1NC(C)=O	10	3	4	·	6
O=c1oc2cc(O)ccc2s1	-8	-1	44	·	-4
COC(=O)CSc1nnc(-c2ccc(S(=O)(=O)N3CCCC3)cc2)n1C	8	-26	2	42*	-3
Cc1cc(OCCCCOc2ccc(S(N)(=O)=O)c(C)c2)ccc1S(N)(=O)=O	13	-8	16	6	4
S=c1[nH]nc(C2CCCCC2)n1/N=C/C(Cl)=C\c1ccccc1	34	34	30	23	45
O=C(NCCc1ccccc1)C(=O)Nc1ccc([N+](=O)[O-])cc1	18	3	2	30*	3
O=C(C1=C[C@H](c2coc3ccccc3c2=O)C[C@H](OCc2ccc(CO)cc2)O1)N1CCN(Cc2ccc3c(c2)OCO3)CC1	5	4	13	20*	11
